# Measurements reported in PubChem BioAssay AID1345085 (National Center for Advancing Translational Sciences (NCATS), 2018).
# Inconclusive results are not listed. The source made the active and inactive calls. Calls come from the whole dose curve; as a rule, active = well fitted cell-killing curve with a large enough effect; inconclusive = small, poorly fitted or top-dose-only effect, or effect the other way; inactive = no such curve, though single readings can be large or run the other way.
# Test system: Hek293T
# Experiment: Confirmatory qHTS for gynecologic anti-cancer compounds from libraries of approved drugs and bioactive compounds; note: nearly all actives have a fitted effect of over 55% in size
# Conditions: gynecologic cancer cell panel viability, ATPlite luminescence, 48 h; series mostly up to 57.6 µM; activity change, negative = viability loss: at the top concentration
# Procedure, shortened: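 Seeding 1,000 cells per well preceded overnight (16 h) attachment, after which 48 h drug treatment across 57.5 uM–0.977 nM (11 points) was applied. Remaining cellular ATP, detected by ATPlite luminescence, defined IC50.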
# % is set by controls: 0 for no effect and ±100 for the full control effect; potency is the fitted concentration of half-maximal effect.
SMILES,"activity change, negative = viability loss",Potency
CCN1CCN(Cc2ccc(Nc3ncc(F)c(-c4cc(F)c5nc(C)n(C(C)C)c5c4)n3)nc2)CC1,-21.2% (inactive),–
C[C@@H](Oc1cc(-c2cnn(C3CCNCC3)c2)cnc1N)c1c(Cl)ccc(F)c1Cl,–,21.7 µM (active)
O=c1c(-c2ccc(O)cc2)coc2cc(O)cc(O)c12,10.9% (inactive),–
COc1cccc2c1C(=O)c1c(O)c3c(c(O)c1C2=O)C[C@@](O)(C(=O)CO)C[C@@H]3O[C@H]1C[C@H](N)[C@H](O)[C@H](C)O1,–,3.85 µM (active)
Cc1ccc(C(N)=O)cc1Nc1nccc(-c2cn(C(C)C)c3cnccc23)n1,–,13.7 µM (active)
C1CCC(C(CC2CCCCN2)C2CCCCC2)CC1 (stereo unspecified),–,27.3 µM (active)
COc1cc2c(NC3CCN(C(C)C)CC3)nc(C3CCCCC3)nc2cc1OCCCN1CCCC1,–,9.68 µM (active)
O=C1c2c(O)ccc(O)c2C(=O)c2c(NCCNCCO)ccc(NCCNCCO)c21,–,0.863 µM (active)
Cc1cc(Nc2nc(N[C@@H](C)c3ccc(F)cc3)c(C#N)cc2F)n[nH]1,-34.8% (inactive),–
Cc1csc(NC(=O)c2sc3nc4c(c(C(F)(F)F)c3c2N)CCC4)n1,–,0.769 µM (active)
COc1cc2c(cc1-c1c(C)noc1C)ncc1[nH]c(=O)n(C(C)c3ccccn3)c12 (stereo unspecified),13.3% (inactive),–
CS(=O)(=O)c1ccc(C(=O)Nc2ccc(Cl)c(-c3ccccn3)c2)c(Cl)c1,-34.4% (inactive),–
CC(C)Oc1ccc2c(=O)c(-c3ccccc3)coc2c1,–,4.85 µM (active)
CC(Oc1cc(-n2cnc3ccc(CN4CCN(C)CC4)cc32)sc1C(N)=O)c1ccccc1C(F)(F)F (stereo unspecified),–,24.3 µM (active)
Cc1[nH]c2ccccc2c1CCNCc1ccc(/C=C/C(=O)NO)cc1,–,0.193 µM (active)
CCOc1cc2ncc(C#N)c(Nc3ccc(F)c(Cl)c3)c2cc1NC(=O)/C=C/CN(C)C,–,15.3 µM (active)
CC[C@@]1(O)C(=O)OCc2c1cc1n(c2=O)Cc2cc3c(CN(C)C)c(O)ccc3nc2-1,–,3.43 µM (active)
CO[C@@]12[C@H](COC(N)=O)C3=C(C(=O)C(C)=C(N)C3=O)N1C[C@@H]1N[C@@H]12,-2.77% (inactive),–

SMILES,"activity change, negative = viability loss",Potency
O=C(O)c1ccc(Nc2ncc3c(n2)-c2ccc(Cl)cc2C(c2c(F)cccc2F)=NC3)cc1,11.7% (inactive),–
CCCC(Nc1nc(-c2ccc(NC(=O)NCC)c(OC)c2)ncc1C)c1cccnc1 (stereo unspecified),-23.7% (inactive),–
Cc1ccc(C(=O)Nc2ccc(Oc3cc4cnn(C)c4cc3-c3cn[nH]c3)c(F)c2)c(=O)n1-c1ccc(F)cc1,–,1.93 µM (active)
FC(F)(F)c1ccc(/C=C/c2nc(COc3ccc(CCCCn4ccnn4)cc3)co2)cc1,–,0.0193 µM (active)
CCC1C(=O)N(C)c2cnc(Nc3ccc(C(=O)NC4CCN(C)CC4)cc3OC)nc2N1C1CCCC1 (stereo unspecified),–,0.0193 µM (active)
COc1ccc2c(c1OC)C(=O)O[C@@H]2[C@H]1c2c(cc3c(c2OC)OCO3)CCN1C,4.29% (inactive),–
CN(Cc1cnc2nc(N)nc(N)c2n1)c1ccc(C(=O)N[C@@H](CCC(=O)O)C(=O)O)cc1,–,0.109 µM (active)
CCC(=O)N1CCN(c2ccc(-n3c(=O)ccc4cnc5ccc(-c6cnc7ccccc7c6)cc5c43)cc2C(F)(F)F)CC1,–,0.0498 µM (active)
CCCCc1oc2ccc(NS(C)(=O)=O)cc2c1C(=O)c1ccc(OCCCN(CCCC)CCCC)cc1,–,27.3 µM (active)
O=C(/C=C/c1cccc(S(=O)(=O)Nc2ccccc2)c1)NO,–,1.88 µM (active)
COc1cc(N2CCC(N3CCN(C)CC3)CC2)ccc1Nc1ncnc(Nc2ccccc2S(=O)(=O)C(C)C)n1,–,21.7 µM (active)
NC(=O)Nc1cc(-c2cccc(F)c2)sc1C(=O)NC1CCCNC1 (stereo unspecified),–,0.273 µM (active)
CS(=O)(=O)c1ccc(-c2cnc(N)c(C(=O)Nc3ccccc3)n2)cc1,4.76% (inactive),–
CN1CCN(c2cccc(Nc3nc4c(-c5ccc(S(C)(=O)=O)cc5)cccn4n3)c2)CC1,-4.33% (inactive),–
CC(C)Nc1cc(-c2c[nH]c(C(=O)N[C@H](CO)c3cccc(Cl)c3)c2)c(Cl)cn1,-4.93% (inactive),–
CN1C2CCC1CC(OC(=O)[C@H](CO)c1ccccc1)C2 (stereo partly specified),0.591% (inactive),–
NC(=O)c1cccc2cn(-c3ccc([C@@H]4CCCNC4)cc3)nc12,-15.5% (inactive),–
CN(c1nccc(=O)[nH]1)C1CCN(c2nc3ccccc3n2Cc2ccc(F)cc2)CC1,-18.3% (inactive),–
